Data on 40 molecules can be found in PubChem BioAssay AID2017 (National Center for Advancing Translational Sciences (NCATS), 2009).

Inconclusive results are not listed. Active and inactive are the calls of the source. Calls follow the shape of the dose curve; as a rule, active = well fitted curve in the direction sought with a large enough effect; inconclusive = small, poorly fitted or top-dose-only effect, or another doubt; inactive = no such curve, though single readings can be large or run the other way.

In this assay the test system is 4-diphosphocytidyl-2-C-methyl-D-erythritol kinase IspE (bacterial, species not stated). Put plainly: Confirmatory Assay for Inhibitors of Human Galactokinase (GALK): CDP-Me assay counterscreen. The following applies: ATP depletion, Kinase-Glo luminescence; series mostly up to 115 µM. The source says:
NIH Molecular Libraries Probe Production Centers Network [MLPCN] NIH Chemical Genomics Center [NCGC] MLPCN Grant: R03 MH085689-01 Assay Submitter (PI): Kent Lai (University of Utah School of Medicine, 50 N Mario Capecchi Drive, Salt Lake City, UT 84132) NCGC Assay Overview The GHMP kinase family is a unique class of important enzymes that plays an essential role in many metabolic processes. It contains more than 170 protein members among which are the galactokinase (GALK) and the CMK enzymes. GALK plays a crucial role in galactose processing and is a potential therapeutic target for Classic Galactosemia (OMIM: 230400). CMK is involved for the non-mevalonate synthesis of isoprenoids precursors and natural products like sterols or ubiquinones which are important to many biological functions. Although the sequence identity between GALK and CMK is low, the three-dimensional structures and active sites are highly similar. Therefore to determine the validity and selectivity of an active compound observed in the GALK qHTS screen (AID: 1868), a bioluminescent counter-screen targeting bacterial CMK was developed. In addition, because the mevalonate independent synthesis of isoprenoids are more prevalent in opportunistic pathogens such as bacteria, CMK is a potential novel therapeutic target where selective inhibitors could be used to determine potential antibacterial effects. The CMK (provided by Kent Lai) was assayed using ATP and 4-diphosphocytidyl-2-C-methyl-D-erythritol (CDP-ME; Echelon, cat# I-M052) as substrates. Promega Kinase-Glo Plus (cat# V3774) technology was used to detect the residual ATP following kinetic reaction. Briefly, the Kinase-Glo Plus contains Ultra-Glo [5] luciferase and D-luciferin which generates a bioluminescence signal from the remaining ATP.
NCGC Assay Protocol Summary: Three uL/well of substrate solution (15 uM ATP, 30 uM CDP-ME, 20 mM HEPES pH8.0, 5 mM MgCl2, 40 mM KCl, 1 mM DTT, 0.01% BSA final concentration) was dispensed into 1536-well, assay plates (Greiner, solid white medium-binding plates) with Aurora Discovery BioRAPTR Flying Reagent Dispenser (FRD; Beckton-Dickenson). […] One uL/well enzyme solution (0.25 ug/mL CDP-Me kinase, 20 mM HEPES pH8.0, 5 mM MgCl2, 40 mM KCl, 1 mM DTT, 0.01% BSA final concentration) was then added using the FRD yielding a total kinase reaction volume of 4 uL/ well. After 1 hour of room temperature incubation, 4 uL Kinase-Glo Plus reagent was added for a final assay volume of 8 uL/well. After 1 min, luminescence was detected with the ViewLux plate reader (Perkin Elmer, Waltham, MA) using a 1 sec exposure time and 2x binning settings.
In general terms: The purpose of a counterscreen is to sort out artefacts and off-target activity.
Turning to `C=CCN1C(=O)/C(=C/c2ccc(OC(C)=O)c(OCC)c2[N+](=O)[O-])SC1=S`, the call was inactive.
The result for `COc1ccc(-n2nnc3c(=O)n(CC(=O)N4CCC(C)CC4)cnc32)cc1` reads “inactive”.
With `N#C/C(=C(/O)c1cc2ccccc2o1)c1nc2ccccc2s1`, the molecule was called inactive.
Consider `O=C1C=C(N(CCO)Cc2ccccc2)c2ccccc2C1=O`, for which the result was inactive.
For the molecule `CCN1CCN(CCNC(=O)c2ccc3nc(-c4cccc(C)c4)c(-c4cccc(C)c4)nc3c2)CC1`, the molecule was classed as inactive.
With `O=S(=O)(NCc1cccs1)c1ccc(Br)s1`, the molecule was called inactive.
Turning to `Cc1snc(S(=O)(=O)/C(C#N)=N/Nc2ccc(C(F)(F)F)cc2)c1C#N`, the molecule was called inactive.
On to `Cc1[nH][nH]c(=O)c1C(c1ccc(-c2ccc(Cl)c(C(=O)O)c2)o1)c1c(C)[nH][nH]c1=O`, for which the result was inactive.
On to `COCc1cc(CN2CCCC2)c(O)c2ncccc12`, for which the result was inactive.
In the case of `O=C1c2ccccc2C(=O)C12OC2c1cccc2ccccc12` (stereo not given), the call was inactive.
On to `COc1ccc(C/C(O)=C(\C#N)c2nc3ccccc3s2)cc1`, for which the molecule was called inactive.
For the molecule `COC(=O)c1ccc(CSc2ccc3nnc(-c4ccccn4)n3n2)o1`, the call was inactive.
With `O=C1/C(=C\c2ccc(O)c(O)c2)C(c2ccccc2)=NN1c1ccccc1`, the call was inactive.
As for `Cc1ccc(S(=O)(=O)/N=C2/NC(=O)/C(=C\c3cc(Br)cc(Br)c3O)S2)cc1`, the result was inactive.
Turning to `O=C1C=CC2=C3c4cc(O)c(O)cc4CC3(O)COC2=C1O` (stereo not given), the outcome was inactive.
Next, `CC(=O)c1ccc(NC(=S)Nc2cccc3cnccc23)cc1`: “inactive”; `CCOC(=O)c1cc(-c2ccc(/C=C3/C(=O)N(c4ccc(C(=O)O)cc4)N=C3C)o2)ccc1Cl`: “inactive”.
With `CCOc1cc(/C=C2/C(=N)N3C(=NC2=O)SN=C3S(C)(=O)=O)ccc1OS(=O)(=O)c1ccccc1`, the call was inactive.
As for `COc1ccc2cc(C(N)=O)c(=Nc3ccc(C)cc3)oc2c1`, the outcome was inactive.
The result for `CCOc1cc(/C=C2\C(=O)ON=C2c2ccccc2)cc(Br)c1O` reads “inactive”; that for `COc1cc(/C=C2\C(=O)ON=C2c2ccccc2)cc(Br)c1O`, “inactive”; that for `N#C/C(=C(/O)Cc1cccc2ccccc12)c1nc2ccccc2s1`, “inactive”.
As for `O=C1/C(=C\c2cc(Cl)c(O)c(Cl)c2)SC(=S)N1Cc1ccccc1`, the outcome was inactive.
For `O=C(O)c1ccc(NC2=C/C(=N/S(=O)(=O)c3ccccc3)c3ccccc3C2=O)cc1`, the molecule was called inactive.
On to `CCS(=O)(=O)C1=NSC2=NC(=O)/C(=C\c3ccc(OS(=O)(=O)c4ccccc4)c(OC)c3)C(=N)N21`, for which the result was inactive.
As to `CS(=O)(=O)C1=NSC2=NC(=O)/C(=C\c3ccc(OS(=O)(=O)c4ccccc4)cc3)C(=N)N21`, the call was inactive.
For the molecule `O=c1[nH]c(/C=C/c2ccc([N+](=O)[O-])cc2)c([N+](=O)[O-])c(=O)[nH]1`, the outcome was inactive.
In the case of `O=C(COc1ccccc1/C=C\c1[nH]c(=O)[nH]c(=O)c1[N+](=O)[O-])Nc1ccccc1`, the molecule was classed as inactive.
`O=C(O)c1cccc(S(=O)(=O)N2CCC(n3nnc4cc(C(F)(F)F)ccc43)CC2)c1`: the molecule was called inactive.
In the case of `CC1(C)CC(=O)C2=C(C1)NC(Nc1nc3ccccc3o1)=NC21CCCC1`, the outcome was inactive.
In the case of `Cc1snc(S(=O)(=O)/C(C#N)=N/Nc2cccc(C(F)(F)F)c2)c1C#N`, the molecule was called inactive.
For the molecule `Cc1ccc(C)c(CN2C(=O)CSc3ccc(C(=O)NCCN4CCOCC4)cc32)c1`, the result was inactive.
Consider `O=C1C(Cl)=C(N2CCC(C(=O)O)CC2)C(=O)c2ccccc21`, for which the molecule was called inactive.
On to `O=C1ON=C(c2ccccc2)/C1=C/c1ccc(O)c(O)c1`, for which the molecule was classed as inactive.
Next, `O=C1CCCC2=C1C1(CCCCC1)N=C(Nc1nc3ccccc3o1)N2`: “inactive”; `Cc1ccc(F)c(NC(=O)/C(C#N)=C(\O)c2ccc(C(C)(C)C)cc2)c1`: “inactive”; `Cc1nn(Cc2noc(C(=O)NCC3CCCO3)n2)c(C)c1Br` (stereo not given): “inactive”.
In the case of `CCS(=O)(=O)C1=NSC2=NC(=O)/C(=C\c3ccc(OS(=O)(=O)c4ccccc4)cc3)C(=N)N21`, the result was inactive.
Consider `Cc1nc(NS(=O)(=O)c2ccc(Cl)s2)c2c3c(sc2n1)CCCC3`, for which the outcome was inactive.
In the case of `NS(=O)(=O)c1ccc(NC(=S)NNC(=O)c2ccc(Br)o2)cc1`, the molecule was classed as inactive.
